In PubChem BioAssay AID2314 (National Center for Advancing Translational Sciences (NCATS), 2010):
Out of some 300,000 compounds screened, about 37,000 (12%) were called active. No stated cut-off is given here; in the data, active means max response mostly above about 13% (no sharp cut-off); inactive means mostly below about 14%. Shown is part of a subset that was picked to be rich in actives.

Assay: Cycloheximide Counterscreen for Small Molecule Inhibitors of Shiga Toxin; further: read at 38.3 µM for the half of the compounds with a filed dose; 0% is about no effect
Settings: cell reporter, cycloheximide protein synthesis inhibition counterscreen; active compounds read high

| Compound | max response |
| --- | --- |
| CCC(C(=O)NCCC(C)C)N(Cc1ccccc1Cl)C(=O)c1snc(C(N)=O)c1N (centres undefined) | -2.42% (inactive) |
| Cc1cccc(NC(=O)/C=C/c2ccc3c(c2)OCO3)n1 | 64.4% (active) |
| COc1ccccc1NC(=O)C1CCCN(c2cc(C)nc3ncnn23)C1 (centres undefined) | -3.74% (inactive) |
| COc1cccc(NC(=S)NCc2ccccn2)c1 | 72.3% (active) |
| C/C(=N\NC(=O)c1nc(C)cc(C)n1)c1ccccc1 | 31.4% (active) |
| CCOC(=O)N1CCN(CC(=O)Nc2cc(C)nn2-c2nc3ccccc3s2)CC1 | 2.1% (inactive) |
| COc1ccc(OCC(=O)NCCS(=O)(=O)N2CCN(c3ccc(F)cc3)CC2)cc1 | 13.1% (inactive) |
| CC(C)C(=O)NCc1cc(-c2ccc(Cl)cc2)no1 | 8.48% (inactive) |
| O=C(O)c1ccc(NS(=O)(=O)c2ccc3c(c2)C(=O)c2cc(S(=O)(=O)Nc4ccc(C(=O)O)cc4)ccc2-3)cc1 | 12.6% (inactive) |
| CC(=O)c1cc(CN2CCC(n3nccc3NC(=O)c3ccccc3Cl)CC2)cs1 | -1.43% (inactive) |
| CC(=O)Nc1cccc(/C(C)=N/NC(=O)c2ccccc2Cl)c1 | 8.8% (inactive) |
| O=S(=O)(/C=C/c1ccccc1)N1CCNCC1 | 0.861% (inactive) |
| COc1ccc(CN2CCC(c3nc4ccc(Cl)cc4[nH]3)CC2)cc1 | -5.26% (inactive) |
| O=C(CN1CCN(c2ccc(O)cc2)CC1)NC1CCCc2ccccc21 (centres undefined) | -4.39% (inactive) |
| COc1cc(C(C(=O)NC2CCCC2)N(Cc2ccccc2)C(=O)c2snc(C(N)=O)c2N)ccc1O (centres undefined) | -3.72% (inactive) |
| Cc1ccc(NC(=O)c2cccs2)cc1S(=O)(=O)N(C)C | 17.7% (active) |
| Cc1nc2ccc(C(=O)N/N=C/c3ccc(O)cc3)cc2[nH]1 | 7.31% (inactive) |
| COc1cccc(NC(=O)C/C(C)=N/NC(=O)C2CCCCC2)c1 | 1.09% (inactive) |
| Cc1ccc(S(=O)(=O)N(CC(O)CN2C(=O)NC(C)(C)C2=O)c2cccc([N+](=O)[O-])c2)cc1 (centres undefined) | -3.67% (inactive) |
| Cc1cs/c(=N\N=C\c2ccc(O)cc2)n1Cc1ccco1 | 21.5% (active) |
| Oc1ccccc1N1CCN(C(=S)NCc2ccccc2)CC1 | 31.8% (active) |
| Cc1cccc(N2C(=O)N3[C@H](c4ccc(F)cc4)[C@@H]4C(=O)N(C5CCCCC5)C(=O)[C@@H]4[C@]3(Cc3ccccc3)C2=O)c1 | 1.33% (inactive) |
| CCC1(CC)Cc2ccccc2-c2nc(CCl)[nH]c(=O)c21 | -3.16% (inactive) |

| Compound | max response |
| --- | --- |
| COc1ccc(-c2cc(C(=O)NC(C(=O)O)C(C)C)c(C)o2)cc1OC (centres undefined) | 28.2% (active) |
| Cc1cccc(-c2c(NC(=O)c3ccco3)oc3ccc(Cl)cc3c2=O)c1 | -1.7% (inactive) |
| C=CCN(C(=O)Nc1ccc2oc(C)nc2c1)c1ccccc1 | 44.6% (active) |
| CC(C)(C)C(=O)Nc1ccc(-c2cn3cccnc3n2)cc1 | 28.5% (active) |
| O=C(c1ccccc1F)N(Cc1ccccc1)Cc1ccccc1 | -2.08% (inactive) |
| Cc1cc(C)cc(NC(=O)CSCc2cnn(-c3ccccc3)c2-n2cccc2)c1 | 16.3% (inactive) |
| CC(C)(C)C1CCC(=NNC(=O)c2cc(-c3ccccc3)n[nH]2)CC1 (centres undefined) | 5.64% (inactive) |
| CC1(c2ccccc2)CC(C)(C)N(C(=O)c2cc([N+](=O)[O-])cc([N+](=O)[O-])c2)c2ccccc21 (centres undefined) | -4.42% (inactive) |
| CC(C)Oc1ccccc1C(=O)NC(CO)C(=O)O (centres undefined) | 5.75% (inactive) |
| Cc1nnc(SCc2ccc(C(=O)c3ccc(Cl)cc3)o2)n1-c1ccccc1 | 6.81% (inactive) |
| CCN(CC)CCCNC(=O)c1ccc2c(=O)n(Cc3ccc4c(c3)OCO4)c(=S)[nH]c2c1 | 5.61% (inactive) |
| Cn1c(SCc2nc3ccccc3s2)nnc1-c1ccc2c(c1)OCO2 | 39.5% (active) |
| Cc1ccc(-c2noc(CC(c3ccccc3)c3ccccc3)n2)cc1 | 11% (inactive) |
| O=C(Cc1csc(Nc2nc(=S)[nH]c3ccccc23)n1)NCCCN1CCN(c2cccc(Cl)c2)CC1 | 1.69% (inactive) |
| O=C(CSc1nnc2c(n1)[nH]c1ccccc12)NC1CCCCC1 | -2.06% (inactive) |
| CC(C)NS(=O)(=O)c1ccc(NC(=O)C2CCCCC2)cc1 | -0.865% (inactive) |
| CCc1c(C)sc(NC(=O)c2ccc(Br)o2)c1C(=O)OC | 5.7% (inactive) |
| CC(=O)Nc1cccc(-c2nc3ccccc3s2)c1C | 23.7% (active) |
| CCn1c(SCCC(C)C)nnc1-c1c[nH]c2ccccc12 | -5.75% (inactive) |
| COc1ccc(Cc2nnnn2CC(=O)O)cc1 | -1.14% (inactive) |
| Cc1nc(SCC(=O)NC2CCCC2)[nH]c(=O)c1C | 0.618% (inactive) |
| Cc1nc2nc(SCC(=O)c3ccccc3)[nH]c2cc1Br | 1.25% (inactive) |
| CC12COC3(C(=O)Nc4ccc(Cl)cn4)CC1CCC32C (centres undefined) | -1.53% (inactive) |

| Compound | max response |
| --- | --- |
| CCOC(=O)C(NC(C)=O)C(=O)Nc1ccc(OC)cc1 (centres undefined) | -2.02% (inactive) |
| COc1ccccc1N1CCN(/N=C\C(Br)=C\c2ccccc2)CC1 | 21.4% (inactive) |
| COc1ccc(CCNC(=O)CCn2c(=O)c3ccccc3n(CC(=O)NCC3CCCO3)c2=O)cc1OC (centres undefined) | 11% (inactive) |
| CCOc1cccc(C(=O)Nc2cnn(Cc3ccccc3)c2)c1 | 8.38% (inactive) |
| Cc1cccc(NS(=O)(=O)c2ccc(-c3cnc(C4CC4)o3)cc2)c1 | -3% (inactive) |
| CCOC(=O)c1c(Cc2ccc(Cl)cc2)c[nH]c1C | 26.8% (active) |
| CCOC(=O)/C(C#N)=C/c1cn(CCC(=O)O)nc1-c1ccc(Br)cc1 | -0.95% (inactive) |
| O=C(N/N=C\c1cc(Br)c(Br)o1)C1COc2ccccc2O1 (centres undefined) | 9.2% (inactive) |
| Cc1ccccc1-c1n[nH]c(=S)n1C | 6.29% (inactive) |
| Cc1ccc(CNC(=O)CC2Sc3ccccc3NC2=O)cc1 (centres undefined) | -1.23% (inactive) |
| Cc1cccc(NC(=S)NCCN(C2CCCCC2)C2CCCC2)c1 | -7.35% (inactive) |
| COc1ccc(OCCCON2C(=O)c3ccccc3C2=O)cc1 | -3.07% (inactive) |
| c1cnc(N2CCN(c3ccc4ccccc4n3)CC2)nc1 | 53% (active) |
| O=S(=O)(c1ccc(Cl)cc1)c1nc(-c2ccccc2F)oc1NCCN1CCOCC1 | 0.972% (inactive) |
| O=C(COc1ccc(Cl)cc1)NCCS(=O)(=O)N1CCN(c2ccc(F)cc2)CC1 | -2.81% (inactive) |
| Cc1ccc(C2C(C#N)C(C#N)N3CCCN23)cc1 (centres undefined) | 14.4% (inactive) |
| COc1cc(/C=N/O)cc(Br)c1OS(=O)(=O)c1ccc(C)cc1 | 1.45% (inactive) |
| Cc1ccc(-n2ncc(C(=O)NC3CC3)c2C2CCN(C(=O)OC(C)(C)C)CC2)c(C)c1 | 5.17% (inactive) |
| O=C(COc1cccc(-n2cnnn2)c1)NCCC1=CCCCC1 | 0.68% (inactive) |
| NS(=O)(=O)c1ccccc1NC(=O)c1c(O)c2ccccc2[nH]c1=O | 41.2% (active) |
| COc1ccc(C(=O)NC2=NCCS2)c(OC)c1 | 32.6% (active) |
| COc1ccc(C(=O)OCC(=O)NCC2CCCCC2)cc1S(=O)(=O)N1CCCc2ccccc21 | -2.88% (inactive) |
| O=S(=O)(c1cc(Cl)ccc1Cl)N1CCN(Cc2ccco2)CC1 | -2.5% (inactive) |
